Structures can show the parent of a compound that is named as a salt.
The compounds below were run on thyroid hormone receptor (endogenous TRα and TRβ). Conditions: read-out: Average AC50 (uM) GH3-TRE-Antag, antagonist mode, 1 nM T3, no GH3 cytotoxicity hit.
Design: species or system GH3-TRE-Luc (rat pituitary); GH3-TRE-Luc luciferase reporter, antagonist mode against 1 nM T3, loss of signal, qHTS

First: Cc1ccc(Cl)c(Nc2ccccc2C(=O)O)c1Cl [Meclofenamate sodium]
Second: O=C(O)c1cc(Oc2ccc(C(F)(F)F)cc2Cl)ccc1[N+](=O)[O-] [Acifluorfen]
The AC50 of the first is 2.3-fold lower: 30.6 µM for the first, 71.8 µM for the second.

First: CC(=O)Nc1ccn(C2COC(COC(=O)c3ccccc3)O2)c(=O)n1 (stereo not shown) [{4-[4-(Acetylamino)-2-oxopyrimidin-1(2H)-yl]-1,3-dioxolan-2-yl}methyl benzoate]
Second: Oc1ccc2c(c1)-c1ccccc1C2 [3-Hydroxyfluorene]
The AC50 of the first is 8-fold lower: 11.4 µM for the first, 91.5 µM for the second.

`Cc1c(OCC(F)(F)F)ccnc1C[S+]([O-])c1nc2ccccc2[nH]1` (stereo not shown) [Lansoprazole] and `CCCCCCOc1ccc(N)cc1` [4-Hexyloxyaniline] cannot be ordered by AC50: > 50 µM for the first, 59.8 µM for the second.

`Oc1ccc2ccc3cccc4ccc1c2c34` [1-Hydroxypyrene] and `O=P(c1ccccc1)(c1ccccc1)c1ccccc1` [Triphenylphosphine oxide] are within 1.5-fold of each other in AC50: 55.7 µM for the first, 58.7 µM for the second.

First: C#C[C@]1(O)CC[C@H]2[C@@H]3CCc4cc(O)ccc4[C@H]3CC[C@@]21C [17alpha-Ethinylestradiol]
Second: C/C=C(/CC[C@@H](C)[C@H]1CC[C@H]2C3=CC[C@H]4[C@H](C)[C@@H](O)CC[C@]4(C)[C@H]3CC[C@]12C)C(C)C [Sitosterol alpha1]
The AC50 of the first is 2.5-fold lower: 16.2 µM for the first, 40.6 µM for the second.

`C=CCCCCCCCCC=O` [Undec-10-enal] and `CCOC(=O)CS` [Acetic acid,mercapto-,ethylester] are within 1.5-fold of each other in AC50: 75.3 µM for the first, 73.6 µM for the second.

In the case of `Nc1ccccc1N` [1,2-Phenylenediamine dihydrochloride], the AC50 is reported as 92.5 µM.

Source: article PMC6792352, “Limited Chemical Structural Diversity Found to Modulate Thyroid Hormone Receptor in the Tox21 Chemical Library” (Environmental Health Perspectives, 2019)
